The list is not random: actives were taken first. Their share in the collection is about 6%.
D1 antagonist: blocks dopamine activation of the human D1 receptor | HEK293 TREx D1 cells, calcium flux, dopamine EC80; hits give low values | activity change, negative = inhibition, % at 10 µM | hit rate 3.2% among 360,000 | AID 504652; in the data active = activity change below about -30%; note: % is set by controls: 0 for no effect and ±100 for the full control effect
Target sequence (P21728 whole entry, looked up): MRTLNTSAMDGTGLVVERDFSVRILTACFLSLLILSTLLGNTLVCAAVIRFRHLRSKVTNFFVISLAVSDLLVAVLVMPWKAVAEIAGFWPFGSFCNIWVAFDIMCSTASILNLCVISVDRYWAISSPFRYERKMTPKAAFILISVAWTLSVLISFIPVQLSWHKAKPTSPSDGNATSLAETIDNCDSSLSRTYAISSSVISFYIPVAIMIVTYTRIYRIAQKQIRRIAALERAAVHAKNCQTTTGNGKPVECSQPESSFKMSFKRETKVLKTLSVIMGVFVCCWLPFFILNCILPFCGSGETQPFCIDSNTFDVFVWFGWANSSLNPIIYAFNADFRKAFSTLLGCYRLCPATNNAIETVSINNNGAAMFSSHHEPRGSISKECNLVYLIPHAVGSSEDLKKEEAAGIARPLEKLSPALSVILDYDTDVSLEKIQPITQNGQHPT
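Allosteric or orthosteric antagonism assessed as attenuation of the calcium response to EC80 dopamine, added 180 s after compound, in induced HEK293 Trex D1 cells loaded with no-wash calcium dye.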
D3 antag: antagonists of human D3 dopamine receptor. P35462. D3R cells, DiscoveRx beta-arrestin luminescence, antagonist mode; hits give low values. max response, negative = inhibition, %. hit rate 2.5% among 360,000; in the data active = max response below about -50%; inconclusive = no clear call, values can overlap the other calls; note: % is set by controls: 0 for no effect and ±100 for the full control effect
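Cells plated overnight at 1500 cells/well, then exposed to library compounds with dopamine controls for 90 minutes at 37 degrees C. DiscoveRx reagent added for 30–60 minutes at room temperature; luminescence read, quantitative HTS format.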
D1 ag: human D1 receptor agonism; P21728; HEK293 T-REx D1 cells, calcium flux, agonist mode; activation, % at 2 µM; hit rate 1% among 360,000; in the data active = activation above about 30%; note: 0% is about no effect
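Inducible HEK293 T-REx D1 cells, force-coupled to calcium signalling, were plated at 4000 cells/well with tetracycline and held overnight at 30 C. After no-wash calcium dye loading, compound-evoked calcium rise over 180 s flagged agonists.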
D1 potentiator: potentiators of human D1 dopamine receptor; P21728; potentiation, % at 10 µM; hit rate 0.036% among 360,000; HEK293 TREx D1 cells, calcium flux, dopamine EC20 potentiation; AID 504651; in the data active = potentiation above about 30%; note: 0% is about no effect
DRD3 agonist: agonists of human D3 dopamine receptor | P35462 | D3R DiscoveRx beta-arrestin cells, luminescence, 90 min | max activation, % | hit rate 0.58% among 410,000; in the data active = max activation above about 30%; note: 0% is about no effect
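Agonist-mode cell screen: cells plated at 1500/well and incubated overnight at 37 °C, then exposed to library compounds for 90 min at 37 °C. Detection reagent was added for 30–60 min at room temperature, and luminescence was read.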
* marks the source's active call; other numbers are inactive results; ? = inconclusive; . = no result shown.

SMILES | D1 antagonist | D3 antag | D1 ag | D1 potentiator | DRD3 agonist
COc1ccc(Cl)cc1NC(=O)CN(C)C(=O)C1CCN(C(=O)Nc2ccccc2)CC1 | 3.4 | -5.2 | 1.6 | . | 8.7
O=C(COc1ccc2ccccc2c1Br)Nc1cccnc1 | -41.5* | -18.8 | 11.7 | -10.2 | -9.4
Cc1ccc(Cc2cc(-c3ccc(C)cc3)n[nH]c2=O)cc1 | -20.7 | -4.6 | 0.3 | -3.5 | 6.6
Cc1ccccc1C(=O)Nc1ccnn1C1CCN(C(=O)c2ccoc2)CC1 | -44.5* | 0.9 | 3.6 | -4.7 | -5.6
CCCCN(CCCNC(=O)c1c(C)oc2nc[nH]c(=O)c12)Cc1ccccc1 | -5.4 | . | -0.8 | -0.2 | 1.3
O=C(CNC(=O)c1ccco1)OCC(=O)c1ccc([N+](=O)[O-])cc1 | -5.5 | -1.6 | 1.8 | 3.2 | 32.3*
O=C(CSc1nnnn1-c1ccc2c(c1)OCCO2)N1CCN(C(=O)c2ccco2)CC1 | -16.2 | -13.8 | 7.7 | -1.6 | -10.6
Cc1ccccc1OCCNc1cc(N2CCCCC2)ccc1[N+](=O)[O-] | 25.1 | -23.8 | 0.3 | 0.9 | 1.9
O=C(Nc1ccc(Oc2ccccc2)cc1)c1ccc(F)c(S(=O)(=O)N2CCN(c3cccc(Cl)c3)CC2)c1 | 11.4 | . | 2.0 | -0.7 | -4.5
CCCNC(=O)CSc1ccc(S(=O)(=O)N2CCCC2)cn1 | -34.2* | 8.6 | -0.3 | 1.8 | -4.4
COc1ccc2cc3cc(C(=O)NC4CC4)sc3nc2c1 | 6.7 | -17.6 | 2.9 | -5.8 | -3.8
Cc1[nH]nc2nc3c(c(OC(=O)c4ccccc4)c12)c(=O)n(C)c(=O)n3C | -38.5* | . | -1.0 | . | .
Cc1nn(Cc2ccccc2)c(C)c1CCC(=O)O | -82.7* | 28.1 | 0.1 | -5.8 | 1.0
CN1CCN(c2ccc(CNC(=O)C3(C)Cc4c(-c5ccccc5)ccnc4O3)cc2)CC1 (stereo not given) | . | -62.3* | . | . | -15.0
COc1ccc(CCN(Cc2ccccn2)C(=S)Nc2ccccc2C)cc1OC | 3.4 | 27.8 | 6.5 | -3.7 | -1.7
COc1ccc(Cl)cc1NC(=O)CSc1ccc2nnc(CCNS(=O)(=O)c3ccccc3)n2n1 | 13.0 | . | 3.4 | -1.7 | 8.9
Cc1ccc(CCNC(=O)Cn2ncc3c(=O)oc4ccccc4c32)cc1 | 10.2 | . | -2.0 | -2.4 | 0.4
COC(=O)c1ccc(Cn2c(SCc3ccccc3F)nc3ccncc32)cc1 | 5.9 | . | -0.3 | 1.4 | 1.4
CCOC(=O)c1c(N)sc2c(NC(C)=O)cccc12 | -1.6 | -80.7* | 2.3 | -6.3 | 0.2
COc1ccccc1C(CNC(=O)CNC(=O)c1ccccc1Cl)N1CCCC1 (stereo not given) | -44.9* | -7.9 | 3.0 | -1.9 | -3.1
C=CCc1cc(Cl)ccc1OCCNCCN1CCOCC1 | -87.1* | ? | 11.6 | -6.8 | -10.4
Fc1ccc(N2CCN(c3nc(CN4CCOCC4)nc4scc(-c5ccccc5)c34)CC2)cc1 | -45.9* | 27.8 | 4.5 | -2.4 | -0.5
Cc1ccccc1S(=O)(=O)/N=C(/c1ccccc1)N1CCOCC1 | -9.0 | 2.9 | 0.1 | -7.2 | 0.9
C(=C\c1ccccc1)/CN1CCN(C(c2ccccc2)c2nnnn2C2CCCC2)CC1 (stereo not given) | . | ? | . | . | -10.9
Fc1ccccc1OCCCCN1CCCCC1 | -8.5 | -81.2* | 3.7 | -6.0 | -19.5
SMILES | D1 antagonist | D3 antag | D1 ag | D1 potentiator | DRD3 agonist
CC(=O)Nc1ccc(N2CCc3c(C)c(C#N)c4nc5ccccc5n4c32)cc1 | 4.8 | . | 47.1* | 1.1 | .
O=C1CCCc2ccccc2N1Cc1ccccc1Cl | -34.5* | -21.2 | 3.2 | -2.5 | -7.8
O=C(CSc1nc2ccccc2c(=O)n1-c1ccccc1F)Nc1ccc2c(c1)CCC2 | 5.4 | -0.8 | 4.9 | -3.2 | 2.9
Cc1ccc(N(C)C(=O)CN2C(=O)CCc3cc(S(=O)(=O)N4CCOCC4)ccc32)cc1 | -5.3 | . | -2.1 | -0.4 | 6.0
O=C(c1cc(Br)c(Br)s1)N1CCN(C/C=C/c2ccccc2)CC1 | -0.7 | -78.2* | 2.1 | 6.4 | 2.9
S=C(Nc1ccccc1Cl)NC1CCN(Cc2ccccc2)CC1 | 0.5 | -83.9* | 14.5 | -0.6 | -6.8
CCCCN(CC)S(=O)(=O)c1ccc(C(=O)Nc2nnc(CSC)o2)cc1 | 8.8 | -83.2* | 0.1 | 0.9 | -8.1
COc1cccc(-n2cc(C(=O)OCc3ccc(F)c(F)c3)c3ccccc3c2=O)c1 | 12.5 | . | 3.0 | 3.6 | 2.9
CCCCOC(=O)c1ccc(NC(=S)NC(=O)c2c(Cl)cnn2CC)cc1 | 7.1 | -10.9 | 5.8 | 0.1 | -1.2
CC(C)c1ccc(CNC(=O)c2ccc(N3CCCC3)c(NC(=O)NCc3ccc(F)cc3)c2)cc1 | 7.1 | . | 0.1 | 2.1 | -4.7
CCOc1cccc(CN2CCCC(C(=O)c3cc(Cl)ccc3OC)C2)c1O (stereo not given) | -2.2 | -106.5* | 1.9 | 3.0 | -20.1
Cc1sc2ncnc(N3CCC(C(=O)Nc4cc(C(F)(F)F)ccc4OCC(F)(F)F)CC3)c2c1C | . | 22.6 | . | . | 6.7
Nc1nc(Nc2cccc(Cl)c2)sc1C(=O)c1ccc(F)cc1 | -36.9* | . | -1.7 | -4.9 | -19.4
COC(=O)c1sc(=S)n(-c2cccc(Cl)c2)c1N | -33.6* | -14.1 | -0.5 | -2.8 | 4.5
Cc1nnsc1-c1onc(C)c1C(=O)Nc1cc(Cl)cc(Cl)c1 | -34.5* | 19.8 | 9.2 | -11.8 | 2.3
Cc1nc2ncnn2c(C)c1CCC(=O)N1CCN(c2cccc(Cl)c2)CC1 | -2.9 | . | 0.2 | -1.8 | -5.8
CC(C)N(Cc1ccccc1)C(=O)c1cc2ccc3cccnc3c2[nH]1 | -34.3* | . | 5.7 | 3.9 | 5.2
O=C(C1=C(c2ccccc2)C(=O)c2ccccc2C1=O)c1ccccc1 | 9.3 | -95.3* | 1.2 | 8.5 | -26.5
O=[N+]([O-])c1ccc(/C=N/NC(=S)Nc2ccccc2)o1 | -2.6 | -15.3 | 9.2 | -3.9 | -1.2
Cc1ccc2cc(C#N)c(SCC(=O)NCC3CCCO3)nc2c1 (stereo not given) | -2.4 | -7.4 | -0.1 | -4.7 | -8.3
COCCCNC(=O)C[C@@H]1C[C@@]2(C(=O)OC)CC(C)(C)CC=C2N(CCc2ccc(OC)c(OC)c2)C1=O | . | -70.4* | . | . | -21.5
CC1(c2cccc(Br)c2)NC(=O)N(CC(=O)Nc2ccc(S(N)(=O)=O)cc2)C1=O (stereo not given) | -0.4 | -14.9 | 6.0 | -7.8 | 7.2
O=C1N/C(=N/O)S/C1=C/c1cccnc1 | 2.5 | -19.9 | 1.2 | 14.4 | -8.1
O=C(NCCN1CCc2ccccc2C1)C1CCN(S(=O)(=O)N2CCCCC2)CC1 | 5.1 | -66.0* | 1.3 | 5.8 | -28.9
Cc1ccccc1Cn1ccn(-c2ccc(F)c(F)c2)c(=O)c1=O | 10.1 | . | 6.0 | -1.7 | 68.8*

Screens as filed in PubChem BioAssay.
